Pf Dd2 inh – blocks in vitro growth of P. falciparum Dd2. 120,000 compounds, 4.3% hits. P. falciparum Dd2 growth, SYBR Green, 72 h. Potency, µM (series often up to 28.9 µM), usual class: inhibitors; active means well fitted inhibition curve with a large enough effect; further: nearly all actives have a fitted effect of over 65% in size
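Infected erythrocytes (Dd2, 0.3% parasitemia, 2.5% hematocrit final) are added to compound in RPMI-1640/Albumax II medium, grown 72 h at 37C in low oxygen, then lysed with saponin/Triton-X containing SYBR Green and read by fluorescence.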
Each line names hits and unclear results; the compound was inactive in the other large screens. The full list was thinned out, with hits kept by preference.

CC1(c2noc(-c3ccccn3)n2)CCN(C(=O)CCC(=O)N2CC(=O)Nc3ccccc32)CC1	none
COc1ccc(C(=O)/C=C/c2cn(CC(O)CN(CC(C)C)CC(C)C)c3ccccc23)cc1 (stereo not drawn)	Pf Dd2 inh 3.2µM
CCc1ccc(CN2CCCC(CO)(Cc3ccc(F)cc3F)C2)cc1 (stereo not drawn)	none
COc1cccc([S+](=O)([O-])N2CCn3c(nn(-c4ccc(Cl)cc4)c3=O)C2)c1	none
CCCc1nnc(C[C@@H]2C[C@@H](C(C)C)[C@H](CN3CCC(CO)CC3)C=C2C)o1	Pf Dd2 inh 10µM
Cc1cc(C)n(C(C)C(=O)N2CCn3nc(Cc4ccccc4)cc3C2)n1 (stereo not drawn)	none
CCOC(=O)c1ccc(N2C(=O)c3n[nH]c(C)c3C2c2ccc(C(C)C)cc2)cc1 (stereo not drawn)	none
CC1CCCN(C(=O)Cn2ccn3nc4c(c3c2=O)CCCC4)C1 (stereo not drawn)	none
O=C(Nc1ccccc1)c1cnc2c(c1)N(C(=O)Cc1ccc(O)cc1)CCC2	none
COCCN(C)C(=O)c1cn(C2CNC2)nn1	none
COc1ccc(OC2CCN(C(=O)C3CC3)CC2)c(C(=O)N2CCCCO2)c1	none
Cc1ccc(NC(=O)N(Cc2cn(C)c3ccccc23)C2CCCCC2)cc1C	Pf Dd2 inh 3.5µM
O=C(CCC[C@H]1NC[C@@H]2CC1CN(Cc1ccccc1)C2)N1CCCC1	none
COCCN1C(=O)c2ccccc2C(C(=O)NCc2ccco2)C12CCCCC2 (stereo not drawn)	none
O=c1n(-c2cccc(Cl)c2)nc2n1CCN([S+](=O)([O-])c1ccccc1)C2	none
CCN1CCN(C(c2ccccc2F)c2c(O)cc(C)n(CCOC)c2=O)CC1 (stereo not drawn)	none
CO[C@H]1[C@H](NC(=O)Cc2ccc(C)cc2)c2ccccc2C12CCNCC2	none
O=C(NCCc1ccccc1)c1noc(-c2ccc(F)cc2)n1	none
OCc1cc2n(n1)CCCN(Cc1cnc(SCc3ccccc3)nc1)C2	none
Cc1cccc(NC(=O)N2CCC(Cc3nc(-c4ccccc4)n[nH]3)CC2)c1	Pf Dd2 inh 1.58µM
CC(C)(C)OC(=O)N1CCC(c2c(C(=O)Nc3cccc(C(F)(F)F)c3)cnn2-c2ccc(F)cc2F)CC1	Pf Dd2 inh 11.2µM
Cn1c(C(=O)O)cc2c1CCN(Cc1ccc(F)cc1)C2	none
CC(C)Cn1c(CN2CCSCC2)cnc1S(=O)(=O)Cc1ccccc1	none
CCn1c(CO)nnc1C1CC(NC(=O)Cc2c(C)n[nH]c2C)C1 (stereo not drawn)	none
COCCOc1cc(C)c2c(c1C)C[C@H](C(C)C(=O)N1CCOCC1)CC2 (stereo partly drawn)	none
CN1CC2(CCCN(Cc3cc4ccccc4o3)C2)OC1=O (stereo not drawn)	none
c1ccc([C@@H]2CNC[C@H]2COc2cccnc2)nc1	none
CN1[C@@H](CCC(=O)N2CCOCC2)CNC(=O)[C@@H]2[C@H]1CCN2Cc1cccc(OC(F)(F)F)c1	none
CCCCN(C)CCCNC(=O)c1cc(-c2ccc(Br)s2)nc2ccccc12	Pf Dd2 inh 11µM
COc1ccccc1-c1cnc(NC(=O)c2cccnc2)c2c1CCO2	none
CCOc1ccccc1C1NC(=O)N(CC(=O)Nc2ccc(F)cc2F)C2=C1C(=O)OC2 (stereo not drawn)	none
Cc1c2cnn(-c3ccccc3)c(=O)c2c(C)n1CC(=O)N1CCN(c2cccc(Cl)c2)CC1	none
CCC(=O)Nc1ccccc1-c1nc2ccccc2n(C(C)C(=O)Nc2ccc(OC)cc2)c1=O (stereo not drawn)	Pf Dd2 inh 10µM
CC(=O)Nc1ccc(N(C(=O)Cn2nnc3ccccc32)C(C(=O)NCc2ccccc2)c2ccc(C)cc2)cc1 (stereo not drawn)	Pf Dd2 inh 11µM
O=C([C@H]1CCC[C@H](O)C1)N1CCC(n2cnnc2)CC1	none
Cc1ccc(OCc2nc(C3CCN(C(=O)Cn4nc(C)cc4C)CC3)no2)cc1	none
COCCNC(=O)c1ccc2c(c1)N(C)C(CC(=O)N1CCCC1)CO2 (stereo not drawn)	none
Cc1ccc(C(=O)N2C3CCCC2CC(=O)C3)cc1	none
CCOC(=O)c1sc(N2C(=O)c3oc4cc(C)c(C)cc4c(=O)c3C2c2cccc(O)c2)nc1C (stereo not drawn)	none
COc1ccc(C2c3c(-c4ccc(F)cc4)n[nH]c3C(=O)N2c2ccccc2)cc1OC (stereo not drawn)	none
O=C(NCCc1cccnc1)c1ccc(-c2nnc3ccc(NC(=O)C4CCC4)cn23)cc1	Pf Dd2 inh 0.4µM
Cc1cc(CN2CCOc3c(O)cc(-c4ccccc4C)cc3C2)on1	none
O=C(CC1CCCCC1)N1CCC(c2noc(COc3ccc(F)cc3)n2)CC1	none
CC(C)NC(=O)C[C@@H]1c2nc(NC(=O)C3CCCCC3)sc2C[C@@H]2[C@](C)(CO)[C@H](O)CC[C@]21C	Pf Dd2 inh 10µM
CC1=C[C@@H](CO)[C@H](C(C)C)C[C@H]1CC(=O)N1CCN(c2ccccn2)CC1	none
Cc1cccc(C)c1Nc1sc(C(=O)c2ccccc2)c(N)c1S(=O)(=O)c1ccccc1	none
O=C(NC1CC1)c1ccc2nnc(-c3cccnc3)n2c1	none
COc1ncccc1-c1nc(-c2c(C)noc2C)cc2c1cc(C)n2C	none
O=C(C1CCOCC1)N1C[C@H]2OC(=O)N(CCc3cccc(Cl)c3)[C@H]2C1	none
O=[S+]([O-])(c1cccs1)N1CC(Oc2ccc(F)cc2F)C1	none
c1cc2nc(C3CCNC3)[nH]c2cn1 (stereo not drawn)	none
COc1ccc(CNC(=O)CCc2c(C)nc3cc(-c4ccc(OC)cc4OC)nn3c2C)cc1	Pf Dd2 inh 11µM
COc1ccc(C2CC(=O)N(CC(=O)Nc3cc(C)ccc3C)c3ccccc3S2)cc1 (stereo not drawn)	none
Cc1ccc2sc(N(CCCN(C)C)C(=O)c3ccco3)nc2c1C	Pf Dd2 inh 8.91µM
CC(=O)Nc1ccc(CN2CCn3c(nnc3C3CCNCC3)C2)cc1	none
CN1CC(=O)N(C2CCNCC2)Cc2c(NC3CCCCC3O)ncnc21 (stereo not drawn)	none
COc1ccc(CNC(=O)[C@@]23CCCC[C@H]2N(CCC(C)C)C(=O)CC3)cc1OC	none
NCc1cccc(-c2ccccn2)c1	none
Cc1cccc(C)c1NC(=O)N1CCC2(CC1)SCC(=O)N2Cc1ccccc1	none
CCOC(=O)C1=C(C)N=C2SC=C(CC(=O)NCc3ccco3)N2C1c1cccc(OC)c1OC (stereo not drawn)	none
CCC1(CO)CCCN(S(=O)(=O)c2ccc3c(c2)OCCO3)C1 (stereo not drawn)	none
CCCCc1cc(C[C@H]2CNCC[C@H]2CC(=O)NCc2ccccc2)no1	none
CCn1c2ccc(F)cc2c2nnc(SCCN3CCCCC3)nc21	Pf Dd2 inh 13µM
C[C@H](C(=O)N(C)CCC#N)C1CC[C@@]2(C)Cc3sc(NC(=O)c4cccn4C)nc3[C@@H](C)[C@@H]2[C@H]1O (stereo partly drawn)	none
c1ccc(-c2ccc3ncc(Nc4cccnc4)n3n2)cc1	Pf Dd2 inh 1.58µM
c1cnc2c(c1)nc1n2[C@@H](CNC2CCCCC2)COC1	Pf Dd2 inh 14µM
Cc1noc(C)c1S(=O)(=O)N1CCC2(CC1)CC(N1CCN(C(C)C)CC1)CCO2 (stereo not drawn)	none
Cc1ccc(NC(=O)N2CCC(CCNC(=O)CCC3CCCC3)CC2)cc1	none
